# Test results reported in PubChem BioAssay.
# Results filed as inconclusive are left out. Calls of active or inactive are those of the source.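 How the source made its calls, unless noted: active means normalized viability below 100% at a tested concentration; inactive means the rest.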
# Key:
# [1] = viability loss in pontine glioma line – cell-based, SU-DIPG-XVII, MIPE5.0, CellTiter-Glo, qHTS, dose response (AID 1347060; cut-off not given, nearly all actives have AC50 up to about 26 µM); settings: CellTiter-Glo ATP luminescence
# [2] = viability loss in pontine glioma line – cell-based, JHH-DIPG-1, MIPE4.0, CellTiter-Glo, qHTS, dose response (AID 1347062; cut-off not given, nearly all actives have AC50 up to about 27 µM); settings: JHH-DIPG-1 viability, CellTiter-Glo ATP luminescence
# [3] = viability loss in pontine glioma line – cell-based, SU-DIPG-IV, MIPE4.0, CellTiter-Glo, qHTS, dose response (AID 1347063; cut-off not given, nearly all actives have AC50 up to about 30 µM;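 further: compound exposure lasted 48 hours before the viability readout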); settings: CellTiter-Glo ATP luminescence
# [4] = growth inhibition of DIPG cells – cell-based, MIPE4.0 library, CellTiter-Glo luminescence, qHTS (AID 1347066; cut-off not given, nearly all actives have AC50 up to about 30 µM;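 further: cells exposed to compound for 48 hours before readout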); settings: SU-DIPG-VI viability, CellTiter-Glo ATP luminescence
# [5] = JHH-DIPG-1 glioma cell viability, MIPE5.0 library, CellTiter-Glo luminescence, qHTS (AID 1347067; cut-off not given, nearly all actives have AC50 up to about 26 µM;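 further: cells exposed to compound for 48 hours before readout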); settings: JHH-DIPG-1 glioma viability, CellTiter-Glo ATP luminescence
# [6] = viability loss with induced miR-34 in A549 – imaging, A549 dox-inducible miR-34, nuclei and caspase counts, primary screen (AID 1347080;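 active means compounds whose cell count with miR-34 switched on is under 0.7 times the count with it off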); settings: A549 miR-34 inducible, Hoechst nuclei count, 48 h
# [7] = compounds altering HSF1 focus formation in cells – imaging, Selleck Cancer Library (AID 1347162; in the data active means plate-normalised HSF1 focus index below about 0.46); settings: human cells, HSF1 nuclear foci imaging, at 10 µM; SSMD: measured here: HSF1 foci SSMD mean; cell count: measured here: cell number; plate-normalised HSF1 focus index: stronger effect = lower value
# [8] = MELAS cybrid and Rieske KO viability enhancers – cell-based, MELAS cybrids, Rieske KO mouse fibroblasts, CellTiter-Glo, primary screen (AID 1508586;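 active means mean z-score across replicates of 1.96 or higher in either the MELAS or the Rieske mutant cell line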;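 further: z relative to plate mean and SD of compound and empty wells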); settings: low glucose
# [9] = drug combination growth inhibition, ovarian cancer – cell-based, oncology-focused library, rucaparib conditional, profiling panel (AID 1508598); settings: patient-derived ovarian cancer cells, CellTiter-Glo viability, 144 h, stronger effect = lower value
# [10] = growth inhibition, single agent or in combination, cell-based, chromothripsis tumors, cisplatin or BGB combos (AID 1671449; in the data active means inhibition above about 80%;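 further: cells exposed for 96 hours; 0% = vehicle DMSO and 100% = killing by high DMSO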); settings: LFS_MB_P medulloblastoma cells
# [11] = growth inhibition, single agent and combos, cell-based, chromothripsis tumors, cisplatin or BGB combos (AID 1671450; in the data active means inhibition above about 80%;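 further: cells exposed to compound for four days; 0% = vehicle DMSO and 100% = cell killing by high DMSO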); settings: HDN33 neuroblastoma cells, stronger effect = higher value
# [12] = growth inhibition, single agents and combos, ICB984, cell-based, cisplatin or BGB combos, synergistic combos for chromothripsis tumors (AID 1671451; call rule not given here;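 further: cells exposed for 96 hours before readout; 0% = vehicle DMSO and 100% = killing by high DMSO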); settings: ICB984 medulloblastoma cells, drug combinations, stronger effect = higher value
# [13] = growth inhibition, single agents and combos, HTB85, cell-based, BGB or cisplatin IC20 combos, synergistic combos for chromothripsis tumors (AID 1671453; in the data active means inhibition above about 80%;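 further: cells exposed for 96 hours before readout; 0% = vehicle DMSO and 100% = high DMSO killing control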); settings: HTB85 osteosarcoma cells, drug combinations, stronger effect = higher value
# [14] = growth inhibition, MDA-MB-436, cell-based, BGB or cisplatin combos, synergistic combos for chromothripsis tumors (AID 1671458; call rule not given here;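 further: cells exposed for 96 hours; 0% = vehicle DMSO and 100% = killing by high DMSO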); settings: MDA-MB-436 breast carcinoma growth inhibition, drug combinations, stronger effect = higher value
# [15] = BT084 cell growth, single and combined drugs, ICGC_MB145, cisplatin and BGB IC40 combos (AID 1671461; in the data active means inhibition above about 80%;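 further: cells exposed to drugs for 96 hours; 0% = vehicle DMSO and 100% = high DMSO full killing control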); settings: BT084 medulloblastoma cells, drug combinations, stronger effect = higher value
# [16] = RCMB18 cell growth, single agent and combined, cisplatin and BGB IC40 combos (AID 1671462; in the data active means inhibition above about 80%;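 further: cells exposed to compound for four days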); settings: RCMB18 medulloblastoma cells, stronger effect = higher value
structure (smiles),measurement,setting,value
O=C(O)[C@H](Cc1c[nH]c2ccccc12)N1C(=O)c2ccccc2C1=O,outcome,[1],inactive
same,outcome,[2],inactive
same,outcome,[3],inactive
same,outcome,[4],inactive
same,outcome,[5],inactive
same,fold change,"[6]; stronger effect = lower value, cell number ratio, induced over uninduced",0.96 (inactive)
same,fold change,[6]; measured here: relative caspase fold change +Dox/-Dox,0.441
same,cell count,"[6]; measured here: total cells with miR-34 induction, stronger effect = lower value",7740
same,cell count,[6]; measured here: total cells without miR-34 induction,8070
same,SSMD,[7],2.52
same,cell count,[7],7570
same,plate-normalised HSF1 focus index,[7],1.16 (inactive)
same,z-score,"[8]; MELAS cybrid survival, CellTiter-Glo 48 h, stronger effect = higher value",-0.375 (inactive)
same,z-score,"[8]; Rieske KO mouse fibroblast survival, CellTiter-Glo 72 h",-0.075
same,viability,"[9]; at 0.000305 µM, OCI-C5x cells, with rucaparib 10 µM, 100% = cells with rucaparib alone",113% (inactive)
same,viability,"[9]; at 0.000305 µM, OCI-C5x cells, without rucaparib",103% (inactive)
same,viability,"[9]; at 0.000305 µM, OCI-P5x cells, with rucaparib 20 µM, 100% = cells with rucaparib alone",84.4% (active)
same,viability,"[9]; at 0.000305 µM, OCI-P5x cells, without rucaparib",85.2% (active)
same,viability,"[9]; at 0.00122 µM, OCI-C5x cells, with rucaparib 10 µM, 100% = cells with rucaparib alone",126% (inactive)
same,viability,"[9]; at 0.00122 µM, OCI-C5x cells, without rucaparib",108% (inactive)
same,viability,"[9]; at 0.00122 µM, OCI-P5x cells, with rucaparib 20 µM, 100% = cells with rucaparib alone",92% (active)
same,viability,"[9]; at 0.00122 µM, OCI-P5x cells, without rucaparib",93.9% (active)
same,viability,"[9]; at 0.00488 µM, OCI-C5x cells, with rucaparib 10 µM, 100% = cells with rucaparib alone",118% (inactive)
same,viability,"[9]; at 0.00488 µM, OCI-C5x cells, without rucaparib",117% (inactive)
same,viability,"[9]; at 0.00488 µM, OCI-P5x cells, with rucaparib 20 µM, 100% = cells with rucaparib alone",89.2% (active)
same,viability,"[9]; at 0.00488 µM, OCI-P5x cells, without rucaparib",93.1% (active)
same,viability,"[9]; at 0.0195 µM, OCI-C5x cells, with rucaparib 10 µM, 100% = cells with rucaparib alone",116% (inactive)
same,viability,"[9]; at 0.0195 µM, OCI-C5x cells, without rucaparib",115% (inactive)
same,viability,"[9]; at 0.0195 µM, OCI-P5x cells, with rucaparib 20 µM, 100% = cells with rucaparib alone",91% (active)
same,viability,"[9]; at 0.0195 µM, OCI-P5x cells, without rucaparib",97.2% (active)
same,viability,"[9]; at 0.0781 µM, OCI-C5x cells, with rucaparib 10 µM, 100% = cells with rucaparib alone",109% (inactive)
same,viability,"[9]; at 0.0781 µM, OCI-C5x cells, without rucaparib",117% (inactive)
same,viability,"[9]; at 0.0781 µM, OCI-P5x cells, with rucaparib 20 µM, 100% = cells with rucaparib alone",87.1% (active)
same,viability,"[9]; at 0.0781 µM, OCI-P5x cells, without rucaparib",98.7% (active)
same,viability,"[9]; at 0.313 µM, OCI-C5x cells, with rucaparib 10 µM, 100% = cells with rucaparib alone",115% (inactive)
same,viability,"[9]; at 0.313 µM, OCI-C5x cells, without rucaparib",119% (inactive)
same,viability,"[9]; at 0.313 µM, OCI-P5x cells, with rucaparib 20 µM, 100% = cells with rucaparib alone",63.7% (active)
same,viability,"[9]; at 0.313 µM, OCI-P5x cells, without rucaparib",54.2% (active)
same,viability,"[9]; at 1.25 µM, OCI-C5x cells, with rucaparib 10 µM, 100% = cells with rucaparib alone",110% (inactive)
same,viability,"[9]; at 1.25 µM, OCI-C5x cells, without rucaparib",116% (inactive)
same,viability,"[9]; at 1.25 µM, OCI-P5x cells, with rucaparib 20 µM, 100% = cells with rucaparib alone",91.1% (active)
same,viability,"[9]; at 1.25 µM, OCI-P5x cells, without rucaparib",105% (inactive)
same,viability,"[9]; at 5 µM, OCI-C5x cells, with rucaparib 10 µM, 100% = cells with rucaparib alone",114% (inactive)
same,viability,"[9]; at 5 µM, OCI-C5x cells, without rucaparib",124% (inactive)
same,viability,"[9]; at 5 µM, OCI-P5x cells, with rucaparib 20 µM, 100% = cells with rucaparib alone",87.9% (active)
same,viability,"[9]; at 5 µM, OCI-P5x cells, without rucaparib",107% (inactive)
same,inhibition,"[10]; at 0.5 µM, stronger effect = higher value",-11.4% (inactive)
same,inhibition,"[10]; measured here: combination with BGB IC20, at 0.005 µM",-13.3%
same,inhibition,"[10]; measured here: combination with BGB IC40, at 0.005 µM",-16.5%
same,inhibition,"[10]; measured here: combination with BGB IC40, at 0.05 µM",-16.7%
same,inhibition,"[10]; measured here: combination with cisplatin, at 0.5 µM, stronger effect = higher value",-21.3%
same,inhibition,"[10]; measured here: combination with cisplatin, at 5 µM, stronger effect = higher value",-30.6%
same,inhibition,"[11]; BGB combo, at 5 µM",-27.5%
same,inhibition,[11]; at 0.5 µM,-36.3% (inactive)
same,inhibition,"[11]; cisplatin combo, at 5 µM",-28.6%
same,inhibition,"[11]; measured here: with BGB IC20 combination, at 0.5 µM",-35.8%
same,inhibition,"[11]; measured here: with cisplatin IC20 combination, at 0.5 µM",-38.5%
same,inhibition,"[11]; single agent, at 5 µM",-17%
same,inhibition,"[12]; BGB IC20 combo, at 0.005 µM",2.36%
same,inhibition,"[12]; BGB IC40 combo, at 0.005 µM",-26.6%
same,inhibition,"[12]; BGB IC40 combo, at 0.05 µM",4.66%
same,inhibition,[12]; at 0.5 µM,-28.2% (inactive)
same,inhibition,"[12]; cisplatin combo, at 0.05 µM",1.23%
same,inhibition,"[12]; cisplatin combo, at 0.5 µM",-24.8%
same,inhibition,"[12]; cisplatin combo, at 5 µM",-12.9%
same,inhibition,"[12]; measured here: 5 uM single agent, at 5 µM",3.99%
same,inhibition,[13]; at 0.5 µM,-21.8% (inactive)
same,inhibition,"[13]; measured here: with BGB IC20, at 0.5 µM",-19.3%
same,inhibition,"[13]; measured here: with BGB IC20, at 5 µM",-13.7%
same,inhibition,"[13]; measured here: with cisplatin IC20, at 0.5 µM",-26.1%
same,inhibition,"[13]; measured here: with cisplatin IC20, at 5 µM",-16.9%
same,inhibition,"[13]; single agent, at 5 µM",-18.1%
same,inhibition,[14]; at 0.5 µM,-15.2% (inactive)
same,inhibition,"[14]; measured here: BGB combination, at 0.5 µM",-12%
same,inhibition,"[14]; measured here: BGB combination, at 5 µM",-8.16%
same,inhibition,"[14]; measured here: cisplatin combination, at 0.5 µM",-19.2%
same,inhibition,"[14]; measured here: cisplatin combination, at 5 µM",-7.27%
same,inhibition,[15]; at 0.5 µM,-10.1% (inactive)
same,inhibition,"[15]; cisplatin combination, at 0.5 µM",-26.2%
same,inhibition,"[15]; cisplatin combination, at 5 µM",-3.75%
same,inhibition,"[15]; measured here: BGB IC40 combination 0.05 uM, at 0.05 µM",-4.25%
same,inhibition,"[15]; single agent, at 5 µM",-4.64%
same,inhibition,[16]; at 0.5 µM,-10.5% (inactive)
same,inhibition,"[16]; cisplatin combo, at 5 µM",-5.73%
same,inhibition,"[16]; measured here: BGB IC40 combination, at 0.05 µM",-15.4%
same,inhibition,"[16]; measured here: combination with cisplatin, at 0.5 µM",-22.8%
same,inhibition,"[16]; single agent, at 5 µM",-14.1%
